The results in this text go back to PubChem BioAssay.

The structures appear in SMILES notation. A number with no mark means an inactive call. Calls of active or inactive are those of the source.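 Rule for the calls: active = luciferase signal above three times the same-plate solvent-only control wells; inactive = the rest.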

The experiment deals with Mitogen-activated protein kinase 7 (Homo sapiens) (UniProt Q13164). Nature of the experiment: Gal4-ERK5 driven luciferase induction – cell-based, HTS, primary screen (AID 1508626).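 Note: luciferase driven by Gal4-ERK5 fusion binding five Gal4 sites before minimal TATA.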 Particulars: HeLa Gal4-ERK5 transactivation, 18 h, at 5 µM, hits give high values.
Mitogen-activated protein kinase 7 (Homo sapiens), sequence (Q13164 whole entry, looked up, the tested form may be a part): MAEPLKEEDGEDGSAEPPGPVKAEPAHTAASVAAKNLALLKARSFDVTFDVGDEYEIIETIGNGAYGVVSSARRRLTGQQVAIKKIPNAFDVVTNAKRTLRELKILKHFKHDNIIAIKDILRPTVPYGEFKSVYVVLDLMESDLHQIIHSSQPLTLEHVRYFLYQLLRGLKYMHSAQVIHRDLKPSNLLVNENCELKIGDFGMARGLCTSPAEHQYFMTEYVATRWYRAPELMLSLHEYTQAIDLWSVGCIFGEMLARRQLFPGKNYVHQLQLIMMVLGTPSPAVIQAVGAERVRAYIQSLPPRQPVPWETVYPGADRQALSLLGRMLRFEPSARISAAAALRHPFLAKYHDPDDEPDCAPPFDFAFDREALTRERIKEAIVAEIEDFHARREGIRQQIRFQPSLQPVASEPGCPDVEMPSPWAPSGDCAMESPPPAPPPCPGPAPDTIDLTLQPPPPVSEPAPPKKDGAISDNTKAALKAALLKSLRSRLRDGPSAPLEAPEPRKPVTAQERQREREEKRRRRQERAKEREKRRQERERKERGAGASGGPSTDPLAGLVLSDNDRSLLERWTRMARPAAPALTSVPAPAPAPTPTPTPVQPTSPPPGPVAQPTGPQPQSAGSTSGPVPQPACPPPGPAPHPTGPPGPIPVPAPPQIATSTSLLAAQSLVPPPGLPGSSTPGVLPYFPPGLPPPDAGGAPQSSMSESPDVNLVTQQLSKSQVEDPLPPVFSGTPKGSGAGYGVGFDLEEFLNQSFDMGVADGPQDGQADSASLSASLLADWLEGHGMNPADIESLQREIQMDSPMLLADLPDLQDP
Turning to `CO/N=C(/C(=O)N[C@@H]1C(=O)N2C(C(=O)OC(C)OC(C)=O)=C(COC(N)=O)CS[C@H]12)c1ccco1` (stereo not given in full), the luciferase signal is 120 AU.

For the molecule `O=c1c(O)c(-c2ccccc2)oc2cccc(O)c12`, the luciferase signal was 60 AU.

On to `CC1(C)CCCC2(C)C3C(O)CC2(C)C(O)C31` (stereo not given), for which the luciferase signal was 64 AU.

As for `C=CCCCCCCCCCCCC(O)CC(O)CO` (stereo not given), the luciferase signal was 220 AU (active).

In the case of `OC[C@@H](O)C(O)[C@@H](O)CO` (stereo not given in full), the luciferase signal is 88 AU.

`COc1cc(-c2oc3cc(O)ccc3c(=O)c2O)ccc1O`: the luciferase signal was 92 AU.

Consider `CC1CCC2(OC1)OC1CC3C4CCC5C[C@@H](O)CCC5(C)C4=CCC3(C)C1C2C` (stereo not given in full), for which the luciferase signal was 644 AU (active).

As for `COc1ccc(-c2cc(=O)c3c(O)c(OC)c(OC)c(OC)c3o2)cc1`, the luciferase signal was 120 AU.

In the case of `CO/N=C1\C[C@]2(C[C@@H]3C[C@@H](C/C=C(\C)C[C@@H](C)/C=C/C=C4\CO[C@@H]5[C@H](O)C(C)=C[C@@H](C(=O)O3)[C@]45O)O2)O[C@H](/C(C)=C/C(C)C)[C@H]1C`, the luciferase signal is 40 AU.

In the case of `COC(=O)Oc1ccccc1C(=O)O`, the luciferase signal is 40 AU.

In the case of `CC(=O)Oc1cc(C)c2c(c1C=O)Oc1c(c(C)c(OC(C)=O)c3c1C(OC(C)=O)OC3=O)OC2=O` (stereo not given), the luciferase signal was 172 AU.

`CC(=O)Oc1ccc2c(c1)CC[C@@H]1[C@@H]2CC[C@]2(C)[C@@H](OC(C)=O)CC[C@@H]12`: the luciferase signal was 8 AU.

As to `NC(=O)CCCCC(S)CCS` (stereo not given), the luciferase signal is 32 AU.

Consider `CC(C)c1c(O)ccc2c1CCC1[C@@](C)(CO)CCC[C@]21C` (stereo not given in full), for which the luciferase signal is 112 AU.

On to `CC(=O)OCC(=O)[C@H]1CC[C@H]2[C@@H]3CC=C4C[C@@H](O)CC[C@]4(C)[C@H]3CC[C@]12C`, for which the luciferase signal was 256 AU (active).

Turning to `CC1(C)CC2C1CC[C@]1(C)CCC3C(C(=O)O)CC(=O)O[C@@]32C1` (stereo not given in full), the luciferase signal was 56 AU.

For the molecule `CC(C)(O)[C@@H]1CC[C@](C)([C@H]2[C@@H](O)C[C@@]3(C)[C@@H]4C[C@H](O[C@@H]5O[C@H](CO)[C@@H](O)[C@H](O)[C@H]5O)[C@H]5C(C)(C)[C@@H](O[C@@H]6OC[C@@H](O)[C@H](O)[C@H]6O)CC[C@@]56C[C@@]46CC[C@]23C)O1`, the luciferase signal was 52 AU.

With `Oc1ccc2c(c1)OC[C@]1(O)Cc3cc(O)c(O)cc3[C@H]21`, the luciferase signal is 28 AU.

For `C/C1=C\CC(C)(C)/C=C/CC2(C)OC2CC1` (stereo not given), the luciferase signal was 64 AU.

For the molecule `O=S(=O)([O][Al])OC[C@H]1O[C@@](COS(=O)(=O)[O][Al])(O[C@H]2O[C@H](COS(=O)(=O)[O][Al])[C@@H](OS(=O)(=O)[O][Al])[C@H](OS(=O)(=O)[O][Al])[C@H]2OS(=O)(=O)[O][Al])[C@@H](OS(=O)(=O)[O][Al])[C@@H]1OS(=O)(=O)[O][Al]`, the luciferase signal is 84 AU.

On to `C[C@H]1[C@@H](O)O[C@@H]2O[C@@]3(C)CC[C@H]4[C@H](C)CC[C@@H]1[C@@]24OO3`, for which the luciferase signal is 52 AU.

Consider `CC(C)CCC[C@@H](C)[C@H]1CC[C@H]2[C@@H]3C=CC4=CC(=O)CC[C@]4(C)[C@H]3CC[C@]12C`, for which the luciferase signal was 44 AU.

With `CC1(C)O[C@H]2[C@H](O)C[C@](O)(C(N)=O)C[C@H]2O1`, the luciferase signal was 20 AU.

Turning to `CCC(=O)OCC(=O)[C@@]1(OC(=O)CC)[C@H](C)CC2C3C(Cl)CC4=CC(=O)C=C[C@]4(C)C3C(O)C[C@@]21C` (stereo not given in full), the luciferase signal was 108 AU.

As to `COC(=O)CC[C@@H](C)[C@H]1CC[C@H]2[C@@H]3CC[C@@H]4C[C@H](O)CC[C@]4(C)[C@H]3C[C@H](O)[C@]12C`, the luciferase signal is 108 AU.

In the case of `C[C@H](CCC(=O)O)[C@H]1CC[C@H]2[C@@H]3CC[C@@H]4C[C@H](O)CC[C@]4(C)[C@H]3C=C[C@]12C`, the luciferase signal was 16 AU.

As for `CC(=O)O[C@@](C)(CCC=C(C)C)C1CC=C(C)CC1` (stereo not given in full), the luciferase signal was 72 AU.

For the molecule `CC[C@H](C)[C@H](N)C(=O)N1CCC[C@H]1C(=O)N[C@H](C(=O)O)[C@@H](C)CC`, the luciferase signal was 120 AU.

As for `Cc1cccc2c3c(ccc12)C1=C(C(=O)C3=O)[C@@H](C)CO1`, the luciferase signal was 156 AU.

With `CC(C)(O)[C@H]1CC[C@]2(C)[C@H]3CC[C@@H]4[C@@]5(C)CCCC(C)(C)[C@@H]5[C@@H](O)C[C@@]4(C)[C@]3(C)CC[C@@H]12`, the luciferase signal was 84 AU.

For `CCCCCCCCCCCC[C@@H](C(=O)O)[C@H](C)C(=O)O`, the luciferase signal was 32 AU.

`C=C[C@](C)(O)CCC=C(C)C`: the luciferase signal is 36 AU.

On to `C=CCCCCCCCCCCCC(O)CC(O)COC(C)=O` (stereo not given), for which the luciferase signal was 48 AU.

In the case of `C=CCSC[C@H](N)C(=O)O`, the luciferase signal is 44 AU.

Regarding `COc1cc2c(cc1OC)C1Cc3ccc(OC)c(OC)c3CN1CC2` (stereo not given), the luciferase signal was 52 AU.

`N[C@@H](C=O)[C@@H](O[C@@H]1O[C@H](C(=O)O)[C@@H](O)[C@H](O)[C@H]1O)[C@@H](O)[C@H](O)CO`: the luciferase signal was 20 AU.

As to `CO/N=C(/C(=O)NC1C(=O)N2C(C(=O)O)=C(CSc3nc(=O)c(=O)[nH]n3C)CS[C@H]12)c1csc(N)n1` (stereo not given in full), the luciferase signal is 52 AU.

Take `CO[C@H]1O[C@H](CO)C(O[C@@H]2OC(C(=O)O)[C@@H](O[C@H]3O[C@H](COS(=O)(=O)O)C(O[C@@H]4OC(C(=O)O)[C@@H](O[C@H]5O[C@H](CO)C(O[C@@H]6OC(C(=O)O)[C@@H](O[C@H]7O[C@H](COS(=O)(=O)O)C(O[C@@H]8OC(C(=O)O)=C[C@H](O)C8OS(=O)(=O)O)[C@H](O)[C@H]7NC(C)=O)[C@H](O)[C@H]6O)[C@H](O)[C@H]5NC(C)=O)[C@H](O)[C@H]4O)[C@H](O)[C@H]3NC(C)=O)[C@H](O)[C@H]2O)[C@H](O)[C@H]1NC(C)=O` (stereo not given in full): the luciferase signal is 100 AU.

Turning to `CC(C)CCC[C@@H](C)[C@H]1CC[C@H]2[C@@H]3C(=O)C=C4C[C@@H](O)CC[C@]4(C)[C@H]3CC[C@]12C`, the luciferase signal was 80 AU.

With `COC(=O)C[C@H]1C(C)(C)C(=O)[C@@H]2CC3=C(CC[C@]4(C)C3=CC(=O)O[C@H]4c3ccoc3)[C@@]1(C)C2=O`, the luciferase signal is 24 AU.
